Measured values: PubChem BioAssay AID1376 (SRMLSC, 2008)
In all, about 220,000 compounds went through this assay and about 530 (0.24%) were called active. The sample as a whole holds a higher share of actives than the screen did. Measured potencies and affinities stand elsewhere. Unmarked numbers belong to inactive results. Cut-off read from the data, not from the text of the source: active = inhibition above about 13%; inconclusive = no clear call, values can overlap the other calls; inactive = below that.

Molecular target: Bifunctional protein GlmU (Mycobacterium tuberculosis (strain ATCC 25618 / H37Rv)) (UniProt P9WMN3)
Sequence (P9WMN3 whole entry, looked up): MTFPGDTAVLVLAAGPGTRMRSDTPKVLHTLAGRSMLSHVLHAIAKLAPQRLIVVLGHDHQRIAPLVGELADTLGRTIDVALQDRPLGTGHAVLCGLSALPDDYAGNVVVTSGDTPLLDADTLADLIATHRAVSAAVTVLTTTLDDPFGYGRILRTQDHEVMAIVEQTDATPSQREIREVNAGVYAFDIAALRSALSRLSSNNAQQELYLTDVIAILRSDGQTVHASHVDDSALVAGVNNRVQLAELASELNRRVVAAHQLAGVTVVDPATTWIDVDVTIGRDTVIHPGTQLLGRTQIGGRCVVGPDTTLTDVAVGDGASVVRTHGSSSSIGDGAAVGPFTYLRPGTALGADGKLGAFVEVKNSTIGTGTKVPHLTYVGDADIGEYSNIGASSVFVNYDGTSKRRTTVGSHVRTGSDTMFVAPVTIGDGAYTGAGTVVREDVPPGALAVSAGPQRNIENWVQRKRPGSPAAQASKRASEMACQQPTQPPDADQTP
Assay: inhibition of mycobacterial GlmU enzyme – biochemical, glucosamine-1-phosphate acetyltransferase (AID 1376);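 note: 0% = complete reaction with vehicle and 100% = reaction without substrate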
Conditions: M. tuberculosis GlmU acetyltransferase enzyme assay; hits give high values;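 tested at 30 µM in the primary screen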

| Compound | inhibition |
| --- | --- |
| COc1ccc(N(CC(=O)NN=C2CCCCCCC2)S(=O)(=O)c2ccccc2)cc1Cl | 0.05% |
| CC(Sc1nnc2ccccn12)C(=O)Nc1ccc(Cl)cn1 (centres undefined) | 8.91% |
| O=C(/C=C/c1ccc2ccccc2n1)N1CCN(S(=O)(=O)c2ccccc2F)CC1 | -1.23% |
| CCN(CC)C(=O)c1[nH]cnc1C(=O)N[C@@H](C)C(=O)OC(C)(C)C | -5.07% |
| COc1ccccc1C(=O)NCc1n[nH]c(=S)n1Cc1ccccc1 | 0.36% |
| O=C(CSc1nnc(Cc2cccs2)n1-c1ccccc1)NCc1ccc2c(c1)OCO2 | 5.29% |
| Cc1cnc(C)c(N2CCC(C(=O)NC(C)c3cccs3)CC2)n1 (centres undefined) | 13.1% (active) |
| CCn1c(SCC(=O)c2ccc(Cl)cc2)nnc1-c1cccs1 | -2.46% |
| O=c1cc[nH]c2c(Cl)cccc12 | 17.7% (active) |
| Cc1ccc(C(=O)COC(=O)CNC(=O)C(c2ccccc2)c2ccccc2)cc1[N+](=O)[O-] | 30.6% (active) |
| O=C(CCCOc1ccc(Cl)cc1Cl)NCc1ccncc1 | 2.06% |
| Cc1ccc(N=C2NC(=O)/C(=C/C=C/c3ccco3)S2)cc1 | 4.9% |
| Cc1ccc(NC(=O)CC2COc3ccccc3O2)cc1 (centres undefined) | -0.6% |
| Clc1ccc(CSc2nnc(Cn3cnc4ccccc43)o2)cc1 | 15% (active) |
| CCCCC(=O)Nc1ncc(Br)s1 | 0.1% |
| O=C1Cn2c(nc3ccccc32)N1c1cccc(C(F)(F)F)c1 | 0.84% |
| O=C(CSc1nnc(-c2ccco2)c(-c2ccco2)n1)c1ccccc1 | 0.16% |
| CC(C)c1nnc(NC(=O)CCC(=O)N2CCN(Cc3ccccc3)CC2)s1 | 3.04% |
| CCN(CC)S(=O)(=O)c1cc(NS(=O)(=O)c2cc(Cl)ccc2Cl)ccc1C | 3.03% |
| Cc1c(Cl)cccc1-n1c(SCC(=O)N2CCC(C(=O)O)CC2)nnc1-c1ccncc1 | -2.06% |
| COc1ccc(C(CNC(=O)COc2ccccc2-c2ccccc2)N2CCOCC2)cc1 (centres undefined) | -8.37% |
| CC1=NN(c2ccccc2)C(=O)/C1=C/c1c(O)[nH]c(=S)[nH]c1=O | -4.55% |
| N#Cc1c(-c2ccccc2)nc(SCC(=O)Nc2ccccc2)[nH]c1=O | 3.28% |
| O=C(Cc1c[nH]c2ccccc12)Nc1nccs1 | 3.72% |

| Compound | inhibition |
| --- | --- |
| CN(C)c1ccc(/C=C2\C(=N)N3C(=NC2=O)Sc2cc(S(C)(=O)=O)ccc23)cc1 | -6.57% |
| COC(=O)/C=C/c1ccc(-n2cncn2)cc1 | 0.5% |
| COc1cc(/C=N/n2c(-c3n[nH]c4c3CCC4)n[nH]c2=S)ccc1O | 1.56% |
| CN(C)S(=O)(=O)c1ccc(C(=O)N2CCOCC2)cc1 | 9.61% |
| COC(=O)Cc1c(C)c2ccc(OCc3nn[nH]n3)c(C)c2oc1=O | 0.72% |
| CCCCN(C)CCC(=O)Nc1ccc(F)c(F)c1 | 0.07% |
| Clc1nssc1=Nc1ccc(Br)cc1 | 18% |
| COc1cc(/C=N/N=C2/C(=O)Nc3ccccc32)ccc1O | 1.01% |
| COc1ccc(C(=O)Cc2ccc(OC)c(OC)c2)cc1 | 0.95% |
| O=S(=O)(Nn1c(O)c(C=C2N=c3ccccc3=N2)sc1=S)c1ccccc1 | 7.14% |
| O=C(c1ccc(O)cc1)c1ccc(C(=O)O)c(C(=O)O)c1 | 12.8% (active) |
| CCOC(=O)C1Nc2ccc(OC(F)(F)F)cc2C2C=CCC12 (centres undefined) | 1.1% |
| CC(Nc1nc(-c2ccc3c(c2)NC(=O)CO3)cs1)c1ccccc1 (centres undefined) | -7.09% |
| COC(=O)c1ccc(N=NNc2ccccc2)cc1 | 4.94% |
| COc1ccc(-c2c3c(=O)n(C)c(=O)n(C)c3cn2-c2ccc(O)cc2)cc1 | -0.66% |
| O=C1N=c2ccccc2=C1c1sc(=S)n(NC(=O)c2cccc(O)c2)c1O | -0.24% |
| Clc1ccc(-c2nnc(CSc3nnc(-c4cccs4)n3Cc3ccccc3)o2)cc1 | -1.83% |
| COc1ccc(Br)cc1S(=O)(=O)N1CCCC1 | 14.1% (active) |
| COC(=O)Cc1ccc(NC(=S)NCCCO)cc1 | 13.5% (active) |
| CCCCSc1nc(CCC)cc(=O)[nH]1 | 3.53% |
| CCn1ncc(Br)c1C(=O)Nc1ccn(C23CC4CC(CC(C4)C2)C3)n1 | -4.08% |
| Cc1cc2nc(-c3ccc(SCc4ccc(C(=O)O)cc4)nc3)[nH]c2cc1C | 13.2% (active) |
| N#CC(C#N)=Cc1cccn1-c1ccc(C(=O)O)cc1 | 13.8% (active) |
| COc1ccc(CCC(=O)Nc2cc(Cl)ccc2N2CCN(C)CC2)cc1 | -2.71% |

| Compound | inhibition |
| --- | --- |
| O=C(Cc1ccc([N+](=O)[O-])cc1)NCc1ccc2c(c1)OCO2 | -3.22% |
| O=C(COC(=O)c1cccs1)NCC1CCCCC1 | -4.05% |
| Cn1cnnc1SCc1cccc(Br)c1 | 2.34% |
| O=[N+]([O-])c1cccc(CSc2cccc[n+]2[O-])c1 | 6.55% |
| N/C(=N\O)c1ccc(NC(=O)c2cccs2)cc1 | 4.24% |
| Clc1cccc(/C=N/Nc2nc(Cl)nc3ccccc23)c1 | -3.16% |
| O=C(O)C1CCCCC1C(=O)Nc1ccccc1F (centres undefined) | 13.6% (active) |
| Cc1cc2nccc(-c3ccccn3)n2n1 | -6.43% |
| CCCCCCCCCCCC(=O)N/N=C/c1ccco1 | 2.22% |
| Cc1oc(C(C)(C)C)cc1C(=O)N1CCN(C(c2ccccc2)c2ccccc2)CC1 | -0.86% |
| C=CCOc1ccc(/C(O)=C2/C(=O)C(=O)N(CCCn3ccnc3)C2c2ccco2)cc1 (centres undefined) | 5.54% |
| Cc1ccccc1NC(=O)CN1C(=O)S/C(=C\c2ccc(-c3cccc(C(=O)O)c3C)o2)C1=O | -5.01% |
| Cc1cc(/C=C2\SC(=S)NC2=O)c(C)[nH]1 | 13.5% (active) |
| CCC(=O)N(Cc1cc2cc(C)c(C)cc2[nH]c1=O)C1CCCCC1 | -7.37% |
| COc1ccc(OCCC(=O)OCC(=O)NCCC2=CCCCC2)cc1 | -0.76% |
| CNC(=S)N/N=C/c1ccc(-c2cccc(C(=O)O)c2)o1 | 6.34% |
| Cc1ccc(Sc2ccc(/C=C3/C(=O)NN(c4ccccc4)C3=O)o2)cc1 | 4.6% |
| O=C(Nc1cccc(C(F)(F)F)c1)N1CCN(C(=O)Nc2cccc(C(F)(F)F)c2)CC1 | -0.83% |
| Nc1nc2n(n1)C(c1ccc(F)cc1)CC(c1ccc(F)cc1)N2 (centres undefined) | -1.02% |
| CC(C)(C)NC(=S)Nc1ccc(Br)cc1 | 1.07% |
| COC(=O)C1=C2c3[nH]c4ccccc4c3CCN2C(=O)CC1 | -2.64% |
| Cc1ccc(N2C(=O)c3ccccc3C2C(=O)c2ccc(C)c(C)c2O)cc1 (centres undefined) | -5.61% |
| COc1ccc(CSc2nnc(NC(C)=O)s2)cc1[N+](=O)[O-] | -1.4% |
| COCc1cc(C)nc(SCC(=O)Nc2ccccc2C)c1C#N | 2.63% |

| Compound | inhibition |
| --- | --- |
| CCCCC(=O)Nc1nc(C)c(C(C)=O)s1 | -1.28% |
| CCCCOc1ccc(NC2=NC3(CCCCC3)N=C(N)N2)cc1 | -13.7% |
| O=C1C(=Cc2ccco2)C(=O)c2ccccc21 | 8.37% |
| COc1ccc(NC(=O)C(CCS(C)(=O)=O)NC(C)=O)cc1 (centres undefined) | 18.3% (active) |
| Cc1[nH]oc(=O)c1N=Nc1c(Cl)cccc1Cl | 1.64% |
| N#Cc1cccc(-n2nnnc2-c2ccc3c(c2)OCO3)c1 | 0.01% |
| N=C1/C(=C/c2ccc(-c3cccc(C(=O)O)c3)o2)C(=O)N=C2SC=C(c3ccccc3)N12 | 53.6% (active) |
| COc1ccc(C(=O)N/N=C(\C)c2ccc3c(c2)C2C=CCC2C(c2ccccc2)N3)cc1 (centres undefined) | 7.99% |
| CNc1cc(Cl)c2nonc2c1[N+](=O)[O-] | 11.9% |
| CNC(=O)COC(=O)CCC(=O)c1cccs1 | 4.98% |
| Cc1ccc(-c2nnn(CC(=O)N(Cc3ccco3)C(C(=O)NC(C)(C)C)c3ccc(C)o3)n2)o1 (centres undefined) | 13% (active) |
| O=c1/c(=C\c2cccn2-c2ccccc2)sc2nc3ccccc3n12 | -1.22% |
| Cc1ccc(NC(=S)N/N=C2\CC3CC=CC23)c(C)c1 (centres undefined) | 2.83% |
| Cc1cc(N2CCN(C(=O)c3ccco3)CC2)n2nc(-c3cccc(Cl)c3)cc2n1 | 14.1% (active) |
| CC1CC(C)(C)NC(=S)N1CCCC(=O)Nc1ccc2c(c1)OCCO2 (centres undefined) | -3.18% |
| CCOC(=O)/C(C#N)=C/Nc1cc(C(=O)OCC)cc2c(OC)c(OC)ccc12 | 26.4% (active) |
| COc1ccc(OC)c(-c2c3cc(O)c(=O)cc-3oc3cc(O)c(O)cc23)c1 | 14.7% (active) |
| CCCNCc1cc(Br)ccc1OCC(=O)NCCc1ccccc1 | 0.38% |
| CC1(C)CC(=O)C(/C=N/c2ccccn2)=C(O)C1 | 0.36% |
| CCOC(=O)C1C(=O)NC(SCC(N)=O)=C(C#N)C1c1ccccc1OCC (centres undefined) | 5.97% |
| COCC(C)n1c(C)cc(C(=O)CSc2nnc(Nc3ccccc3F)s2)c1C (centres undefined) | 1.64% |
| CC(=O)Nc1cccc(Oc2ccc([N+](=O)[O-])cc2Cl)c1 | 2.81% |
